The panel holds about 83,000 compounds, 20% with a hit somewhere; the sample as a whole holds those more often.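 A percent growth of 40 corresponds to 60% growth inhibition; 0 means no net growth; -100 means all cells died. Active threshold: below 10.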 A number with no mark means an inactive call. The source made the active and inactive calls.

The values that follow come from PubChem BioAssay (NCI).

For this experiment, the system named is MDA-MB-468 breast. In words: NCI-60 one-dose screen, 48 h (100 = growth as untreated, 0 = no growth, -100 = all killed). To be noted: 10 µM unless noted.
Regarding `Cc1nc(Nc2cn[nH]c2C(=O)Nc2ccc(CN3CCN(C)CC3)cc2)c2ccsc2n1`, the growth was 104%. In the case of `O=C(/C=C/c1ccccc1)c1ccc(O)c(CN2CCN(c3cc4c(cc3F)c(=O)c(C(=O)O)cn4C3CC3)CC2)c1`, the growth is 3.64% (active). Consider `O=C(O)c1ccccc1Oc1cc(-c2ccco2)nc(OCCBr)n1`, for which the growth is 119%.
